# Laboratory results taken from PubChem BioAssay (NCI).
# Compounds without any hit were thinned out: in the full panel of roughly 83,000, 20% have a hit.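 Growth was measured after 48 h exposure to one concentration of compound in 96-well plates. Values under 10 count as active.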 A number with no mark means an inactive call. Calls of active or inactive are those of the source.
# Tests used:
# Experiment in all cases: NCI-60 one-dose screen, 48 h (100 = growth as untreated, 0 = no growth, -100 = all killed)
# SR leukemia = conditions: 10 µM unless noted
# RPMI-8226 leukemia = conditions: 10 µM unless noted
# OVCAR-8 ovarian = conditions: 10 µM unless noted
# OVCAR-5 ovarian = conditions: 10 µM unless noted
# OVCAR-4 ovarian = conditions: 10 µM unless noted
# SK-OV-3 ovarian = conditions: 10 µM unless noted
# IGROV1 ovarian = conditions: 10 µM unless noted
# OVCAR-3 ovarian = conditions: 10 µM unless noted
# NCI/ADR-RES ovarian = conditions: 10 µM unless noted
# T-47D breast = conditions: 10 µM unless noted
# BT-549 breast = conditions: 10 µM unless noted
# MDA-MB-435 melanoma = conditions: 10 µM unless noted
# SW-620 colon = conditions: 10 µM unless noted
# MCF7 breast = conditions: 10 µM unless noted
# HCT-116 colon = conditions: 10 µM unless noted
# HCC-2998 colon = conditions: 10 µM
# KM12 colon = conditions: 10 µM unless noted
Compound,growth (SR leukemia),growth (RPMI-8226 leukemia),growth (OVCAR-8 ovarian),growth (OVCAR-5 ovarian),growth (OVCAR-4 ovarian),growth (SK-OV-3 ovarian),growth (IGROV1 ovarian),growth (OVCAR-3 ovarian),growth (NCI/ADR-RES ovarian),growth (T-47D breast),growth (BT-549 breast),growth (MDA-MB-435 melanoma),growth (SW-620 colon),growth (MCF7 breast),growth (HCT-116 colon),growth (HCC-2998 colon),growth (KM12 colon)
CCNC(=O)C#Cc1ccc2c(C(=Nc3ccc(CN(C)C)cc3)c3ccccc3)c(O)[nH]c2c1,-13.6% (active),30%,48.3%,5.7% (active),51.9%,10.8%,5.41% (active),51%,54.3%,62.3%,52.8%,14.7%,0.412% (active),33.1%,-16.2% (active),-17.3% (active),6.13% (active)
NC1=Nc2cc(OCCCN3Cc4ccccc4C3)c(OCC3CC3)cc2C12CCCC2,-5.81% (active),33.8%,72%,83.5%,61.3%,70.1%,71.7%,75.7%,79%,2.41% (active),68.6%,38.1%,76.3%,47.5%,32.9%,1.52% (active),69.6%
CCS(=O)(=O)N1CCN(c2ccc(Nc3ncc(C(N)=O)c(NC4CC4)n3)cc2)CC1,48.9%,62.2%,89%,86.7%,111%,80.7%,77.4%,90.2%,101%,99.1%,67%,68.7%,60.1%,68.5%,49.2%,98.3%,24.5%
C/C(=C(/c1ccc(Cl)cc1)c1ccc(OCCN2CCCCCC2)cc1)c1ccccc1,18%,70.2%,89%,69.6%,73.5%,113%,74.1%,89.6%,90%,71.1%,84.4%,92.6%,54%,76%,50%,93.8%,30.7%
C#Cc1cccc(Nc2ncnc3cc4c(cc23)OCCOCCOCCO4)c1,53.5%,70%,53.9%,60.4%,63.2%,-17% (active),15.2%,40.9%,58.5%,33%,50.3%,24.6%,84.7%,56.1%,64.7%,97.9%,53%
COc1cc(Nc2ncc(F)c(Nc3ccc4c(n3)N(COP(=O)(O)O)C(=O)C(C)(C)O4)n2)cc(OC)c1OC,21.6%,46.4%,28.7%,17.6%,44.1%,-41.4% (active),-17.6% (active),43.4%,20.5%,14.4%,1.78% (active),26.5%,38.2%,25.7%,22.1%,66.8%,11.7%
Cn1ncc(Cl)c1-c1cc(C(=O)N[C@H](CN)Cc2ccc(F)c(F)c2)oc1Cl,-10.6% (active),-5.77% (active),-38.4% (active),5.81% (active),24.8%,-41.6% (active),-23.8% (active),18.2%,8.92% (active),-50.7% (active),-66.4% (active),-59.8% (active),27.9%,-28.5% (active),-28.3% (active),-89.9% (active),-39.2% (active)
Cc1csc(-c2nnc(Nc3ccc(Oc4ncccc4-c4ccnc(N)n4)cc3)c3ccccc23)c1,3.4% (active),51.8%,31%,51.5%,60.3%,53%,24.5%,56%,50%,30.5%,60.4%,31.9%,20.3%,12%,22.1%,36.1%,19.2%
Cc1nc(NC(=O)N2CCC[C@H]2C(N)=O)sc1-c1ccnc(C(C)(C)C(F)(F)F)c1,26.2%,48.7%,48.5%,36.5%,72%,-25.6% (active),-23.5% (active),39.1%,60.8%,-34.7% (active),50.2%,49.3%,41.7%,13.9%,26.4%,48.6%,57.6%
CN(C[C@@H]1COCCO1)S(=O)(=O)Nc1ccc2ccc3ncc(-c4cnn(C)c4)cc3c(=O)c2c1,13.1%,38.5%,31.3%,55.2%,38.2%,1.71% (active),11.5%,55.4%,52.1%,15.9%,28.1%,44.7%,37%,36.3%,24.1%,74.1%,10.2%
O=C(Nc1cn[nH]c1-c1nc2ccc(CN3CCOCC3)cc2[nH]1)NC1CC1,-11.9% (active),108%,28.7%,22.5%,78.5%,-5.97% (active),9.49% (active),11.7%,76.3%,36.7%,2.57% (active),35.9%,11.5%,10.4%,3.94% (active),41.8%,6.92% (active)
Cc1c(CN2CCN(C(=O)[C@H](C)O)CC2)sc2c(N3CCOCC3)nc(-c3cnc(N)nc3)nc12,-3.28% (active),1.84% (active),-4.51% (active),-11.6% (active),-9.47% (active),-39.1% (active),-50.1% (active),3.12% (active),7% (active),-38% (active),-3.06% (active),-9.11% (active),7.94% (active),1.68% (active),5.47% (active),0.359% (active),6.74% (active)
CCCCCCCC12Cc3ccccc3C1=Nc1c(c3ccccc3n1C)C2=O (centres undefined),82.6%,91.8%,85.2%,86.5%,97.4%,81.6%,69.5%,92.9%,94.2%,72.4%,108%,105%,97%,80.2%,73.9%,96.3%,94.2%
CCc1cc2c(cc1N1CCC(N3CCOCC3)CC1)C(C)(C)c1[nH]c3cc(C#N)ccc3c1C2=O,-3.84% (active),15.7%,-11.3% (active),-8.72% (active),-50.9% (active),-22.5% (active),-41.6% (active),4.44% (active),-1.18% (active),-26.7% (active),-19.3% (active),5.08% (active),2.54% (active),13.8%,-7.97% (active),5.22% (active),4.1% (active)
O=C1C=CC2(NN=C(c3ccccc3)N2c2ccccc2)c2cccc(O)c21 (centres undefined),38.5%,65.5%,62.2%,39.9%,40.8%,91.2%,53.8%,11.3%,42.2%,78.8%,41.1%,-92.4% (active),34.9%,35.4%,18.1%,54.2%,47.3%
COc1cc2ncnc3c2cc1OCCCCCN(C)Cc1ccc(Br)cc1N3,21.6%,64.1%,41.9%,50.1%,42%,-4.09% (active),-8.59% (active),46.9%,46.7%,4.78% (active),60.6%,72.3%,47.7%,56.9%,33.2%,68%,58.9%
Cc1cccc(C)c1N1C(c2ccccc2)=NNC12C=CC(=O)c1c(O)cccc12 (centres undefined),56.9%,75.6%,69.6%,90.8%,70.5%,86%,83.3%,51.7%,70.3%,96.2%,44.7%,-90.1% (active),103%,78.7%,45.3%,98.5%,75.9%
